Assay results from PubChem BioAssay (EPA / NIEHS).
The source made the active and inactive calls. Rule for the calls: active = hit-call score of the fitted dose curve at least 0.9, where 1 is the maximum; inactive = score below 0.9.

Columns and labels:
[1] = ATG_E_Box_CIS: Attagene CIS-FACTORIAL HepG2 Assay for human Enhancer Box (E-box) (AID 2282936); settings: HepG2 E-box cis-reporter transcription, actives raise or lower the signal
How it was run: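 Fluorescent reporter fragments separated by capillary electrophoresis gave the signal; mRNA came from HepG2 cells transfected with cis-element reporters and treated 24 h. Curves fitted bidirectionally relative to DMSO controls.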

[2] = ATG_M_61_CIS: Attagene CIS-FACTORIAL HepG2 Assay for M61 Transcription Factor (Internal Marker) (AID 2282937); settings: HepG2 Attagene CIS-FACTORIAL M61 internal marker reporter; actives raise or lower the signal
How it was run: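 Using transiently transfected HepG2 liver cells, reporter transcript levels were assessed 24 h post-dosing by RT-PCR and capillary electrophoresis. Changes in either direction were fitted relative to DMSO controls.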

[3] = ATG_EGR_CIS: Attagene CIS-FACTORIAL HepG2 Assay for human Early Growth Response 1 (EGR1) (AID 2282938); settings: HepG2 Attagene CIS-FACTORIAL EGR reporter mRNA; actives raise or lower the signal
How it was run: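 Fluorescent capillary-electrophoresis signal of reporter cDNA fragments serves as read-out. HepG2 cells bear transiently transfected cis-promoter reporter units and are exposed 24 h; gain- or loss-of-signal is fitted against DMSO.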

[4] = ATG_M_19_CIS: Attagene CIS-FACTORIAL HepG2 Assay for M19 Transcription Factor (Internal Marker) (AID 2282939); settings: HepG2 Attagene CIS-FACTORIAL M19 internal marker reporter; actives raise or lower the signal
How it was run: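 Following a 24 h exposure, RNA from transfected HepG2 cells was reverse-transcribed, PCR-amplified with reporter-specific primers, end-labelled with 6-FAM and HpaI-digested before capillary separation. Values represent gain or loss versus DMSO.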

[5] = ATG_ERE_CIS: Attagene CIS-FACTORIAL HepG2 Assay for Estrogen Response Element (ERE) (AID 2282940); settings: HepG2 ERE cis-reporter, Attagene RNA transcript; actives raise or lower the signal
How it was run: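 HepG2, transient cis-reporter units, 24 h exposure. RNA isolated, oligo(dT) RT, reporter-specific PCR, FAM extension, HpaI cut, CE detection. Gain/loss-of-signal vs DMSO.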

[6] = ATG_Ets_CIS: Attagene CIS-FACTORIAL HepG2 Assay for human Erythroblast Transformation Specific (ETS) (AID 2282941); settings: HepG2 ETS cis-reporter transcription, actives raise or lower the signal
How it was run: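 Cis-regulated reporter mRNA induction in HepG2 (transient transfection), 24 h exposure, RT-PCR plus capillary electrophoresis detection; DMSO serves as negative control and baseline.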

[7] = target: Hepatocyte nuclear factor 3-beta (Homo sapiens) (UniProt Q9Y261); assay: ATG_FoxA2_CIS: Attagene CIS-FACTORIAL HepG2 Assay for human Forkhead box A2 (FOXA2) (AID 2282942); settings: HepG2 cis-reporter transcription factor activity, 24 h; actives raise or lower the signal
Hepatocyte nuclear factor 3-beta (Homo sapiens), sequence (Q9Y261 whole entry, looked up, the tested form may be a part): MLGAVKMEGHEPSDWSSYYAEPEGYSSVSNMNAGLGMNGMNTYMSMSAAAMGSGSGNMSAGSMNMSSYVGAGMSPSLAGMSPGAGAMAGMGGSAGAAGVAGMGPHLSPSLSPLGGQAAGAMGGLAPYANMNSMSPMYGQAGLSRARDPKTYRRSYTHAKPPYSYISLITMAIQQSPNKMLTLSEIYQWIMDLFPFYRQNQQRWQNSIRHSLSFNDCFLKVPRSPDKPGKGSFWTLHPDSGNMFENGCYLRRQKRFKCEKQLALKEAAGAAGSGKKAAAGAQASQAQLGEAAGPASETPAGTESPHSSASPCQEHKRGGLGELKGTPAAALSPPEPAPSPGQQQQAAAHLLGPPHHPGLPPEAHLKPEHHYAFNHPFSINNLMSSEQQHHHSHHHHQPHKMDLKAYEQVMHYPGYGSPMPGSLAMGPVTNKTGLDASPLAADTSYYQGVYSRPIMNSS
How it was run: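 Fluorescence signal of reporter cDNA fragments, separated by capillary electrophoresis, reflects endogenous transcription factor activity in transfected HepG2 after 24 h. Both increases and decreases fitted against DMSO.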

[8] = ATG_FoxO_CIS: Attagene CIS-FACTORIAL HepG2 Assay for human Forkhead box O (FoxO) (AID 2282943); settings: HepG2 Attagene cis-reporter, FoxO element, mRNA; actives raise or lower the signal
How it was run: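 Endogenous transcription factor activity read from multiplexed cis-promoter reporter transcripts in transiently transfected HepG2, 24 h after dosing. Reporter RNA measured via RT-PCR plus capillary electrophoresis of FAM-labeled products; gain or loss relative to DMSO.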

[9] = ATG_GATA_CIS: Attagene CIS-FACTORIAL HepG2 Assay for human GATA Binding Protein (AID 2282944); settings: HepG2 GATA cis-element reporter, Attagene multiplex mRNA; actives raise or lower the signal
How it was run: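 DMSO serves as negative control and baseline for bidirectional fitting of reporter mRNA changes. HepG2 cells bearing transiently transfected cis-promoter reporters were exposed 24 h; transcripts detected via RT-PCR and capillary electrophoresis.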

[10] = ATG_GLI_CIS: Attagene CIS-FACTORIAL HepG2 Assay for human Zinc Finger Protein GLI1 (AID 2282945); settings: HepG2, Attagene cis-factorial reporter mRNA, GLI element; actives raise or lower the signal
How it was run: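 Bidirectional curve fits relative to DMSO, using reporter mRNA levels from RT-PCR plus capillary electrophoresis. Cells were HepG2 transiently carrying cis-regulated reporter constructs, harvested 24 h after dosing.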

[11] = ATG_GRE_CIS: Attagene CIS-FACTORIAL HepG2 Assay for human Glucocorticoid Response Elements (GRE) (AID 2282947); settings: HepG2 GRE cis-reporter, Attagene multiplex mRNA; actives raise or lower the signal
How it was run: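 Multiplexed cis-reporter mRNA induction, HepG2, 24 h post-dose. RT-PCR, FAM-labelled, HpaI-digested amplicons by CE. Bidirectional fit vs DMSO.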

[12] = ATG_ISRE_CIS: Attagene CIS-FACTORIAL HepG2 Assay for human Interferon Regulatory Factor 1 (IRF1) binding to an Interferon-Stimulated Response Element (ISRE) (AID 2282948); settings: HepG2 ISRE cis-reporter (Attagene), mRNA transcription readout; actives raise or lower the signal
How it was run: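 Multiplexed mRNA reporter readout in human liver HepG2 cells: cis-element-driven reporters transfected, compound added for 24 h, transcripts amplified, fluorescently labelled and sized by capillary electrophoresis; curve fitting bidirectional against DMSO.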

[13] = ATG_M_32_CIS: Attagene CIS-FACTORIAL HepG2 Assay for M32 Transcription Factor (Internal Marker) (AID 2282949); settings: HepG2 Attagene cis-factorial M32 reporter, mRNA; actives raise or lower the signal;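 note: background control marker of the multiplexed CIS panel rather than a real target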
How it was run: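 Transient MRTU transfection of HepG2; 24 h compound treatment; TriZol RNA, oligo(dT) RT, reporter PCR, 6-FAM primer extension, HpaI cut, CE. Gain/loss of signal vs DMSO.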

[14] = ATG_M_06_CIS: Attagene CIS-FACTORIAL HepG2 Assay for M06 Transcription Factor (Internal Marker) (AID 2282950); settings: HepG2 Attagene CIS-FACTORIAL M06 internal marker reporter; actives raise or lower the signal
How it was run: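 Fluorescence-labelled RT-PCR products from cis-promoter reporter units, cut with HpaI and resolved by capillary electrophoresis, give the signal. Cells are human HepG2, dosed for 24 h. Serves as background control, fitted relative to DMSO.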

[15] = target: Hypoxia-inducible factor 1-alpha (Homo sapiens) (UniProt Q16665); assay: ATG_HIF1a_CIS: Attagene CIS-FACTORIAL HepG2 Assay for human Hypoxia Inducible Factor 1 (HIF1A) (AID 2282951); settings: HepG2 Attagene cis-factorial HIF1a reporter transcription; actives raise or lower the signal
Hypoxia-inducible factor 1-alpha (Homo sapiens), sequence (Q16665 whole entry, looked up): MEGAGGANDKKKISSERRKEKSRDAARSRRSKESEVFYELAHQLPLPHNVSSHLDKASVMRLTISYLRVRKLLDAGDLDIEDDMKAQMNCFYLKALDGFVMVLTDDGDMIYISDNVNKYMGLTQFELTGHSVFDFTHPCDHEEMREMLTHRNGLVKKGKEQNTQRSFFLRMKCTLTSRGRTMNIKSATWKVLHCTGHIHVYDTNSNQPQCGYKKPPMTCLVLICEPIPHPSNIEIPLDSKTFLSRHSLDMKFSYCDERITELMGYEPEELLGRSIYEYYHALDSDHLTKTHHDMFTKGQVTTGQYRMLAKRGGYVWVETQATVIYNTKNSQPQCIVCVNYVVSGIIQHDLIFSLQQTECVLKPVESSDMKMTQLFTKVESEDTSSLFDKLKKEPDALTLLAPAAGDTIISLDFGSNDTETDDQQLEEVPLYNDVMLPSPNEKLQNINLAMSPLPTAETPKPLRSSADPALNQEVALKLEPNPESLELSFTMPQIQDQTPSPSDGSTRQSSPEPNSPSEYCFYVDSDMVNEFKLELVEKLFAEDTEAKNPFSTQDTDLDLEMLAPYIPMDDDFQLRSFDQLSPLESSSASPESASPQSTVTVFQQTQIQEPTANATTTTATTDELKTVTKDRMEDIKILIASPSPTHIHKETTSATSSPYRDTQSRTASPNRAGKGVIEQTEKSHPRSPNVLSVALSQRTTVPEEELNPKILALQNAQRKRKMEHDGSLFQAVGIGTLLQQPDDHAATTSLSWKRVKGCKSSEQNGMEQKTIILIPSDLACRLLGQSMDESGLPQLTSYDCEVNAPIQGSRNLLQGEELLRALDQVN
How it was run: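 Endogenous-TF cis reporter readout, human HepG2 cells, 24 h incubation; mRNA detected via RT-PCR and capillary electrophoresis fluorescence; DMSO-normalised bidirectional fitting.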

[16] = target: Hepatocyte nuclear factor 6 (Homo sapiens) (UniProt Q9UBC0); assay: ATG_HNF6_CIS: Attagene CIS-FACTORIAL HepG2 Assay for human Hepatocyte Nuclear Factor 6 (HNF6) (AID 2282952); settings: HepG2 Attagene cis-factorial HNF6 reporter transcription; actives raise or lower the signal
Hepatocyte nuclear factor 6 (Homo sapiens), sequence (Q9UBC0 whole entry, looked up): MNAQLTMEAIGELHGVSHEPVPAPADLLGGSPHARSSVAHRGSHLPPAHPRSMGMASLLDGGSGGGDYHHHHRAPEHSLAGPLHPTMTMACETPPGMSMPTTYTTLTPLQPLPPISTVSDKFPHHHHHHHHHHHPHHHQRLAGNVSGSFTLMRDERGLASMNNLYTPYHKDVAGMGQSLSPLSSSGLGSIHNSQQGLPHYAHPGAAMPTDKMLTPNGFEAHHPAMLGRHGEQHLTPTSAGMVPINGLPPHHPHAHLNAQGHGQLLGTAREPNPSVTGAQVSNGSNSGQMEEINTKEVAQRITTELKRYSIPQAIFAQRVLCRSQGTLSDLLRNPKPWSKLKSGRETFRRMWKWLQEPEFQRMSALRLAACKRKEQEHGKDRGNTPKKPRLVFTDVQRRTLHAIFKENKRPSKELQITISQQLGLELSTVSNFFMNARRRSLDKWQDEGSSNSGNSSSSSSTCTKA
How it was run: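 Endogenous factor activity read in transiently transfected HepG2 via promoter-regulated reporter transcripts. RNA harvested 24 h post-dosing, reverse-transcribed, PCR-amplified, FAM-labelled, HpaI-digested and resolved by capillary electrophoresis; fitted in both directions against DMSO.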

[17] = target: Heat shock factor protein 1 (Homo sapiens) (UniProt Q00613); assay: ATG_HSE_CIS: Attagene CIS-FACTORIAL HepG2 Assay for human Heat Shock Transcription Factor 1 (HSE) (AID 2282953); settings: HepG2 HSE cis-reporter, Attagene RNA transcription; actives raise or lower the signal
Heat shock factor protein 1 (Homo sapiens), sequence (Q00613 whole entry, looked up): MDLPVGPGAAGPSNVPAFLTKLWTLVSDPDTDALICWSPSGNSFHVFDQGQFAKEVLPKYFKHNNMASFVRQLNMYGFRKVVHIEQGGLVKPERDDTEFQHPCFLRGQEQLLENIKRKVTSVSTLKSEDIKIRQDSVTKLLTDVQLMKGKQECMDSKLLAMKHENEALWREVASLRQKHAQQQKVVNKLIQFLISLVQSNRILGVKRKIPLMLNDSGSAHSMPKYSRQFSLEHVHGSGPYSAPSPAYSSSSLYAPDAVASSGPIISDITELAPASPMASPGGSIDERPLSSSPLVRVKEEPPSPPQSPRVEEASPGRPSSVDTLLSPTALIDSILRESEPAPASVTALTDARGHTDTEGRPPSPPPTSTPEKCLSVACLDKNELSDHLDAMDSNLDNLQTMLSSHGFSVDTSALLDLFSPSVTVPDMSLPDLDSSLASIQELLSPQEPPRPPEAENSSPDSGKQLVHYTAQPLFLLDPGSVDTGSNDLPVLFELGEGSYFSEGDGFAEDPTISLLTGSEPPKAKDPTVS
How it was run: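 After a 24 h incubation with test chemical, transfected HepG2 cells were harvested for RNA; reporter transcripts were measured by RT-PCR and capillary electrophoresis. Values reflect gain or loss of signal relative to DMSO.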

[18] = ATG_MRE_CIS: Attagene CIS-FACTORIAL HepG2 Assay for human Metal Responsive Element (MRE) (AID 2282954); settings: HepG2 MRE cis-reporter transcription, Attagene multiplex; actives raise or lower the signal
How it was run: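 Multiplexed cis-reporter assay in human HepG2 liver cells, 24 h incubation with test chemical. Reporter transcripts measured by RT-PCR and capillary electrophoresis; values from bidirectional curve fitting versus DMSO.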

[19] = ATG_PBREM_CIS: Attagene CIS-FACTORIAL HepG2 Assay for human Phenobarbital-responsive Enhancer Module (PBREM) (AID 2282955); settings: HepG2 PBREM cis-reporter, Attagene multiplexed transcription; actives raise or lower the signal
How it was run: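 Readout: reporter mRNA, fluorescent RT-PCR fragments separated by capillary electrophoresis. System: HepG2 transiently transfected with cis-regulated reporter units. Exposure: 24 h. Analysis: bidirectional, DMSO baseline.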

[20] = target: Paired box protein Pax-6 (Homo sapiens) (UniProt P26367); assay: ATG_Pax6_CIS: Attagene CIS-FACTORIAL HepG2 Assay for human Paired Box 6 (PAX6) (AID 2282956); settings: HepG2 CIS-FACTORIAL PAX6 reporter transcription, RNA readout; actives raise or lower the signal
Paired box protein Pax-6 (Homo sapiens), sequence (P26367 whole entry, looked up): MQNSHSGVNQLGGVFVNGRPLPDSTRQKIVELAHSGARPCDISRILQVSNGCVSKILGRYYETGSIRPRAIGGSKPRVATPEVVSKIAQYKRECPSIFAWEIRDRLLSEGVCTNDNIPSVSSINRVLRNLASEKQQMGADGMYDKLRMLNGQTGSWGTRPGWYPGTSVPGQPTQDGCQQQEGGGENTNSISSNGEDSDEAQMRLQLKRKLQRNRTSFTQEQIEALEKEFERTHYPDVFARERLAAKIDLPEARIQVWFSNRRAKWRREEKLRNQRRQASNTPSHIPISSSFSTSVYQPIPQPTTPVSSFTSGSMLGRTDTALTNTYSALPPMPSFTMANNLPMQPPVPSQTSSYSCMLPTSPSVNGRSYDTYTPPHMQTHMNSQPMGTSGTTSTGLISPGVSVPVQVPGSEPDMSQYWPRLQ
How it was run: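 Fluorescent RT-PCR products separated by capillary electrophoresis report PAX6-linked promoter mRNA in HepG2 cells 24 h post-dose. Curves fitted bidirectionally, DMSO as negative control.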

Measured: AC50

COc1cccc(-c2ccc(/C=C\CN3CCCCCC3)cc2Cl)c1
inactive: all assays above

COc1ccc2sc(C(=O)Nc3nnn[nH]3)c(OC(C)C)c2c1
active: [3] 146 µM | [5] 25.7 µM | [12] 44.1 µM | [15] 149 µM | [18] 91.1 µM | [20] 129 µM
not listed: [17]
inactive: all other assays above

O=c1[nH]c2ccc(S(=O)CCN3CCC(Cc4ccc(F)cc4)CC3)cc2o1 (configuration not stated)
active: [3] 121 µM | [18] 155 µM | [20] 73 µM
not listed: [13] | [17]
inactive: all other assays above

COC(=O)CC(=O)OC
not listed: [17]
inactive: all other assays above

O=P(OC(CCl)CCl)(OC(CCl)CCl)OC(CCl)CCl
inactive: [1] | [2] | [5] | [7] | [9] | [14]
active: [3] 63.5 µM | [4] 149 µM | [6] 156 µM | [8] 169 µM | [10] 145 µM | [11] 153 µM | [12] 23.2 µM | [15] 36.3 µM | [16] 153 µM | [18] 107 µM | [20] 46.9 µM

CC[C@H](C)C(=O)O[C@H]1C[C@@H](C)C=C2C=C[C@H](C)[C@H](CC[C@@H]3C[C@@H](O)CC(=O)O3)[C@H]21
active: [5] 8.11 µM | [18] 10.5 µM
inactive: all other assays above

CC[C@H]1CC[C@H](NCc2cc3c(cc2OC)[C@H]2C[C@H]2C(=O)N3C)[C@H](c2ccccc2)N1
active: [3] 71.3 µM | [6] 100 µM | [8] 100 µM | [11] 69 µM | [12] 80.9 µM | [17] 71.5 µM | [18] 114 µM
not listed: [19]
inactive: all other assays above

COc1ccc(-n2nc(C(F)F)cc2-c2ccc(S(C)=O)cc2)cc1 (configuration not stated)
not listed: [13] | [17] | [19]
inactive: all other assays above

C=CC(=C)CCC=C(C)C
not listed: [13]
inactive: all other assays above

CCOC(=O)COc1ccc2c(c1)CC(NCC(O)c1cccc(Cl)c1)CC2 (configuration not stated)
active: [15] 33 µM | [17] 45.5 µM | [19] 49.3 µM
not listed: [11]
inactive: all other assays above

Cc1ccc(S(=O)(=O)O)cc1C
not listed: [17]
inactive: all other assays above

C=CCCCCCCCCC(=O)O
not listed: [13] | [17] | [19]
inactive: all other assays above

CCCCC(CC)COC(=O)CCCCCCCCC(=O)OCC(CC)CCCC (configuration not stated)
not listed: [17]
inactive: all other assays above
